Laboratory results taken from PubChem BioAssay AID720509 (The Scripps Research Institute Molecular Screening Center, 2013).
Out of some 370,000 compounds screened, about 760 (0.21%) were called active. The list comes from a sample in which actives are over-represented; it also holds similar structures and randomly drawn compounds. Unmarked numbers belong to inactive results.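 The calls were made as follows: active = inhibition above a per-campaign cutoff: mean of compounds within control limits plus 3 SD (cut at about 15% in these data); inactive = the rest.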

Target: Fibrinogen beta chain (Homo sapiens) (UniProt P02675)
Sequence (P02675 whole entry, looked up): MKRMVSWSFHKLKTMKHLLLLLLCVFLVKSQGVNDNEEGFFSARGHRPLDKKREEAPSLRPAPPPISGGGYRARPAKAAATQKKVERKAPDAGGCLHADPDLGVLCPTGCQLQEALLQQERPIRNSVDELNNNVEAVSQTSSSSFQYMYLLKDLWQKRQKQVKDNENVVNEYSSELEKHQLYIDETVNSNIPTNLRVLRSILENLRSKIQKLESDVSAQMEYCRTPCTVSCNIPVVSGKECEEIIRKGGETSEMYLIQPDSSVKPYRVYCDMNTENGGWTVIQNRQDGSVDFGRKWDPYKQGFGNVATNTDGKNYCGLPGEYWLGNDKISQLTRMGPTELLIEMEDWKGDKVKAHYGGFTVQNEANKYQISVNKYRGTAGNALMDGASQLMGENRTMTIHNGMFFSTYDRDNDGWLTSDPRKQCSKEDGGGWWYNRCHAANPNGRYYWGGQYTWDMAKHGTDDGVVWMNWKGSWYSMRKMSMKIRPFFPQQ
Assay: inhibitors of Tn6 peptide binding to fibrin DD(E), primary screen, biochemical, fluorescence polarization, human fibrin, Tn6 probe (AID 720509);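 also: 0% = median of all compound wells on the plate and 100% = blocking peptide control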
Conditions: Fibrin DD(E) TRITC-Tn6 fluorescence polarization displacement; at 8.3 µM; hits give high values

SMILES | inhibition
OC(Cn1c2ccccc2c2ccccc21)C[n+]1ccccc1 (stereo not given) | -10%
Cc1cc(N2CCNC[C@@H]2C)ccc1N1CC[C@H](O)C1 | 15.6% (active)
CC1CNCCN1c1ccc(Cl)cc1 (stereo not given) | 0.71%
COc1ccccc1-n1c(O)c(C=NC2CC2)c(=O)[nH]c1=O | -5.91%
Fc1cccc(F)c1CN1CCN(Cc2c(F)cccc2F)CC1 | -1.68%
COC1=C[C@@H]2[C@@H]3Cc4ccc(OC)c(O)c4[C@]2(CCN3C)CC1=O | 5.14%
CC(=O)C1(O)CCC2C3CCC4=C(Cl)C(=O)CCC4(C)C3CCC21C (stereo not given) | -1.79%
COc1ccc2c(c1O)-c1cccc3c1[C@@H](C2)N(C)CC3 | 15.8% (active)
CO[C@H]([C@H](C)/C=C/N(C)C=O)[C@@H](C)C(=O)CC[C@H](C)[C@H](O)[C@H](C)[C@H]1OC(=O)/C=C/C(C)=C/[C@H](O)[C@H](OC)C[C@@H]2C=CC[C@@H](C[C@H](OC)[C@@]3(CO3)[C@@H](OC)C[C@@H](OC)[C@@H]1C)O2 | 1.04%
COc1c(O)ccc2c1-c1c3c(cc4c1C(C2)N(C)CC4)OCO3 (stereo not given) | 0.43%
